# PubChem BioAssay AID1209 (Sanford-Burnham Center for Chemical Genomics, 2008)
# In all, about 190,000 compounds went through this assay and about 810 (0.43%) were called active. Many of the other results were omitted from the sample, so actives are more common in it than they were. A number with no mark means an inactive call. No stated cut-off is given here; in the data, active means inhibition above about 50%; inactive means the rest.
# Target: Mannose-6-phosphate isomerase (Homo sapiens) (UniProt P34949)
# Assay: inhibitors of human PMI, primary screen, biochemical, fluorescence intensity, coupled assay (AID 1209);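 further: plate controls were DMSO vehicle for no effect and wells lacking substrate for full effect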
# Settings: purified PMI enzyme, at 20 µM, stronger effect = higher value
# Mannose-6-phosphate isomerase (Homo sapiens), sequence (P34949 whole entry, looked up): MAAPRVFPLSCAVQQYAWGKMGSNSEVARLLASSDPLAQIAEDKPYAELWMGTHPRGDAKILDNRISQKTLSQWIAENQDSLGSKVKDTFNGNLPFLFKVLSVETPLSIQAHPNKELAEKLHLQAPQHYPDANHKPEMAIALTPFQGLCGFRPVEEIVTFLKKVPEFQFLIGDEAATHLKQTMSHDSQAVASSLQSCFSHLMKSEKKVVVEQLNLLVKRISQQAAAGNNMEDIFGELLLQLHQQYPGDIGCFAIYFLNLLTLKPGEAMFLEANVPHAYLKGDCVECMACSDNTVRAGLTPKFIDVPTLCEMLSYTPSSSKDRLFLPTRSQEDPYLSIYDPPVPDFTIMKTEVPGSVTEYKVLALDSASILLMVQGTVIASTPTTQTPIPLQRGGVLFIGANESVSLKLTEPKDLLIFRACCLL
row,Compound,inhibition
1,Cc1cc(C=C2C(=O)N(C)C(=S)N(C)C2=O)c(C)n1C1CCCC1,6%
2,Cc1ccsc1C(=O)C1CCCN(Cc2cnn(C)c2)C1 (centres undefined),9.3%
3,CCCCn1c(N)c(C(=O)NCCN2CCOCC2)c2nc3ccccc3nc21,17.1%
4,CCn1nc(-c2ccccc2)nc2c(=O)n(C)c(=O)nc1-2,-4.4%
5,CCOC(=O)C1C(=O)N(C)C2(C)CC1c1cc(OC)ccc1O2 (centres undefined),-7%
6,CCOC(=O)c1c(N)n(CCCOC(=O)c2ccco2)c2nc3ccccc3nc12,6%
7,N#CCCn1cc(C=C2C(=O)NC(=O)NC2=O)c(-c2ccccc2)n1,-7.4%
8,O=C(N/N=C/c1c(O)n(C2CC2)c(=S)[nH]c1=O)c1ccccc1O,60.8% (active)
9,COCCCn1c(N)c(C(=O)NCCC(C)C)c2nc3ccccc3nc21,37.9%
10,COc1ccc2[nH]c(C)c(CCN3CCC(=O)C(C)C3C)c2c1 (centres undefined),13.4%
11,COc1cccc(NP(=O)(Oc2ccc(Cl)cc2)Oc2ccc(Cl)cc2)c1,18.7%
12,CCCCCn1c(N)c(C(=O)NCc2cccs2)c2nc3ccccc3nc21,51.9% (active)
13,O=C(O)CCn1cc(C=C2C(=O)NC(=S)NC2=O)c(-c2cc3ccccc3oc2=O)n1,-33.9%
14,Cc1cccc2c1=NC(=O)/C(=C/c1c(O)[nH]c(=O)[nH]c1=O)C=2,-7.2%
15,O=C(C1CCCO1)N1CCC2(CC1)OCCO2 (centres undefined),5.3%
16,O=C1NC(=O)C(CCc2ccncc2)(CCc2ccncc2)C(=O)N1CCc1ccc(F)cc1,-4.4%
17,Cc1nc2c(=O)n(C)c(=O)nc-2n(C)n1,73.6% (active)
18,COc1ccc(CC2c3cc(OC)c(OC)cc3CCN2C)cc1O (centres undefined),-2.1%
19,COC(=O)N(c1ccccc1)P1(=S)OCCO1,24.3%
20,CCCCC(=O)N/N=C/c1c(O)n(C2CC2)c(=S)[nH]c1=O,20.6%
21,Cc1ccc(NP(=O)(c2ccccc2)c2nc3ccccc3s2)cc1 (centres undefined),80.5% (active)
22,O=C1CC(=O)N(c2cccc(Cl)c2)C(=O)N1,0.2%
23,CCCCCCOc1ccc(CN2CCN(CCO)CC2)cc1,-11.3%
24,COc1ccc(P2(=O)Nc3ccccc3N2)cc1,16.8%
25,CCCCn1c(N)c(C(=O)NCc2cccs2)c2nc3ccccc3nc21,59.9% (active)

row,Compound,inhibition
1,O=C1C2CCN(CC2)C1Cc1ccccc1O (centres undefined),-6.7%
2,COc1ccc(C(CC(=O)N2CCC3(CC2)OCCO3)NS(=O)(=O)c2ccc(OC)cc2)cc1 (centres undefined),4.9%
3,O=C1c2ccccc2C(=O)N1Cc1nc2ccccc2c(=O)n1-c1ccccn1,-3%
4,Cc1ccccc1C(=O)NC(Oc1ccccc1)C(Cl)(Cl)Cl (centres undefined),6.5%
5,O=C(Cc1ccccc1)OCCNC(=O)c1cccnc1,-4%
6,CC(=O)Nc1ccccc1OC(=O)N(C)C,7.3%
7,O=C(C1CC(c2ccc(F)cc2)=NO1)N1CCC2(CC1)OCCO2 (centres undefined),-5.3%
8,Cc1c(C=O)c2ccccc2n1Cc1cccc(F)c1,-20.1%
9,Cn1ccnc1P(=S)(c1nccn1C)c1nccn1C,-5%
10,O=c1[nH]c(=S)n(C2CC2)c(O)c1/C=N/Nc1ccccc1,-61.8%
11,O=C(O)CCn1cc(C=C2C(=O)NC(=S)NC2=O)c(-c2cccc(Cl)c2)n1,64.1% (active)
12,COc1cccc(N2CCN(Cc3cccc(Cl)c3)CC2)c1,9.6%
13,O=c1c(/C=N/N2CCOCC2)c(O)n(-c2ccccc2)c(=S)n1-c1ccccc1,4.6%
14,CC1CC(OP(O)(=S)c2ccc(N(C)C)cc2NC(=O)c2cccs2)CC(C)(C)C1 (centres undefined),59.7% (active)
15,CCOCCCNC(=O)CN1C2CCC1CC(O)(c1ccc(OC)cc1)C2 (centres undefined),15%
16,CN(C)c1cccc2c(C#N)ccc(N(C)C)c12,82% (active)
17,Oc1ccc(CC2CC3CCN2CC3)cc1O (centres undefined),52.7% (active)
18,COC(=O)N(c1ccc(OC)cc1)P1(=S)OCCC(C)O1 (centres undefined),62.3% (active)
19,CN1CCc2nc(N)c(C#N)c(-c3ccccc3)c2C1,2.3%
20,CC1=CC(=O)NP(=O)(Oc2ccc3ccccc3c2)N1 (centres undefined),78.5% (active)
21,CCCCCn1c(N)c(C(=O)NCCN2CCOCC2)c2nc3ccccc3nc21,25.4%
22,CN1CCN(c2c(N)c(=O)oc3ccccc23)CC1,0.6%
23,Oc1ccccc1/C=N/NP(=S)(c1ccccc1)c1ccccc1,6.9%
24,COCCOC(=O)c1c(N)n(Cc2ccccc2)c2nc3ccccc3nc12,14.3%
25,O=C(O)CCn1cc(C=C2C(=O)NC(=O)NC2=O)c(-c2ccc(Br)cc2)n1,5.8%

row,Compound,inhibition
1,O=P(c1ccccc1)(c1nc2ccccc2s1)N1CCOCC1 (centres undefined),-5.8%
2,Cc1ccc2c(c1)=C/C(=C\c1c(O)[nH]c(=S)[nH]c1=O)C(=O)N=2,21.3%
3,CCOC(=O)N(c1ccccc1)P1(=S)OCC(C)O1 (centres undefined),-1.5%
4,CCn1nc(/C=C/c2ccccc2)nc2c(=O)n(C)c(=O)nc1-2,39.7%
5,CCCCn1c(NC(=O)c2ccc(Br)o2)c(C(=O)OCC)c2nc3ccccc3nc21,22.2%
6,CCCCCCn1c(N)c(C(=O)NCCN2CCOCC2)c2nc3ccccc3nc21,28.6%
7,CC(C)CCn1c(N)c(C(=O)NCc2cccs2)c2nc3ccccc3nc21,24.5%
8,Oc1ccc(/C=N/NP(=S)(c2ccccc2)c2ccccc2)cc1,14.9%
9,CC1C(c2cccs2)=[N+]([O-])C(C)(C(=O)c2cccs2)N1O (centres undefined),-1.9%
10,CCCCn1c(NC(=O)c2ccco2)c(C(=O)OCC)c2nc3ccccc3nc21,55.8% (active)
11,CCc1ccc(CN2CCN(Cc3ccc(SC)cc3)CC2)cc1,-14.5%
12,CN(C)C(=O)Oc1c(Cl)cc(Cl)c2cccnc12,8.2%
13,COCCNP(=O)(c1ccccc1)c1nc2ccccc2s1 (centres undefined),1.6%
14,CCC(C)NC(=O)c1c(N)n(CCCOC)c2nc3ccccc3nc12 (centres undefined),56% (active)
15,O=c1[nH]c(=O)n(-c2cccc(Cl)c2)c(O)c1C=NCCCN1CCOCC1,4.5%
16,C=C1N2CCC(CC2)C1(O)c1ccc(C)c(C)c1 (centres undefined),-10.2%
17,CC12CCC(=O)C=C1CCC1C2CCC2(C)C(O)CCC12 (centres undefined),-6.1%
18,Cc1ccc2c(c1)=C/C(=C\c1c(O)[nH]c(=O)[nH]c1=O)C(=O)N=2,65% (active)
19,O=C(O)CCn1cc(C=C2C(=O)NC(=O)NC2=O)c(-c2cc3ccccc3oc2=O)n1,-3.7%
20,CN(C)c1ccc([P+](=O)c2ccc(N(C)C)cc2)cc1,10.8%
21,CC(=O)N(C1=NCCCS1)c1ccccc1Cl,-4.6%
22,O=c1c2ccccc2nc(-c2cccs2)n1-c1ccccc1,-8.6%
23,CCOC(=O)C1(CCc2ccccc2)CCN(Cc2cccc3cnccc23)CC1,24.8%
24,CC12CCC3C(CCC4C/C(=N/O)CCC43C)C1CCC2O (centres undefined),2.7%
25,COc1cccc(N2C(=O)NC(=O)C3(Cc4cc(C)ccc4N(C)C3)C2=O)c1 (centres undefined),-37%

row,Compound,inhibition
1,CCn1c(=O)n(CC)c2cc([N+](=O)[O-])c(N3CCNCC3)cc21,0.8%
2,O=C(O)CCn1cc(C=C2C(=O)NC(=S)NC2=O)c(-c2ccccc2)n1,55.5% (active)
3,Cc1cc(=O)[nH]c(SCc2nc3ccccc3c(=O)n2-c2ccccc2C)n1,0.9%
4,Cn1c(O)c(C(=O)c2ccccc2)c(=O)n(C)c1=O,-12.2%
5,Oc1ccc(/C=N/NP(=S)(c2ccccc2)c2ccccc2)c(O)c1O,62.4% (active)
6,Cn1c(O)c(C=NC2CCCCCC2)c(=O)[nH]c1=S,6.6%
7,COc1ccc(C2=NCC(=O)N(CC(=O)NCc3ccco3)c3sc4c(c32)CCCC4)cc1,4.5%
8,CCOP(=O)(C#CC(C)(C)C)C(C)(O)c1ccccc1 (centres undefined),3.1%
9,Cn1ncnc2c(=O)n(C)c(=O)nc1-2,74.8% (active)
10,Cc1cc(C=C2C(=O)N(C)C(=S)N(C)C2=O)c(C)n1C1CCCCC1,-12.8%
11,COc1ccc(N/N=C/c2c(O)n(-c3cccc(C)c3)c(=O)[nH]c2=O)cc1,-72.8%
12,CCc1ccc(N2C(=O)NC(=O)C(CCc3ccncc3)(CCc3ccncc3)C2=O)cc1,4.9%
13,CCN1C(=O)C(=Cc2cc(C)n(C3CC3)c2C)C(=O)N(CC)C1=S,63.8% (active)
14,CCCCc1nc(N2CCNCC2)c(C#N)c2c1CSC(C)(C)C2,3.9%
15,CCc1c(C)nc(N)nc1N1N=C1SCC(N)=O,-3%
16,COC(=O)c1ccccc1N=Cc1c(O)[nH]c(=S)[nH]c1=O,-42.9%
17,Cc1ccccc1N1C(=O)NC(=O)/C(=C\c2ccc3c(c2)CCCN3Cc2ccccc2)C1=O,-9%
18,c1ccc(CCn2nnnc2CN2CCC(n3nnc4ccccc43)CC2)cc1,-11.1%
19,CCCCNC(=O)c1c(N)n(CCCOC)c2nc3ccccc3nc12,41.1%
20,Cc1nc2cc(C(F)(F)F)ccc2n1C1CCN(Cc2nnnn2Cc2cccs2)CC1,9.2%
21,CN(C)CCCN=Cc1c(O)n(CCc2ccccc2)c(=O)[nH]c1=O,-1.1%
22,CCn1nc(-c2cccs2)nc2c(=O)n(C)c(=O)nc1-2,6.3%
23,CC(C)(C)c1ccc(S(=O)(=O)N2CC3CC(C2)c2cccc(=O)n2C3)cc1 (centres undefined),-3.5%
24,C[C@]12CC[C@@H]3c4ccc(O)c(O)c4CC[C@H]3[C@@H]1CC[C@@H]2O,75.9% (active)
